Compound activity from PubChem.
Most compounds without a hit are left out; they make up all but 2.4% or so of the library.
D2 ag-1 = D2 dopamine receptor (human) agonism; activation, % at 2 µM; HEK293 T-REx D2 cells, calcium flux agonist mode; P14416; 340,000 compounds, 0.53% hits;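 active = activation over 3 SD above normal in the single-dose calcium agonist read, cut at about 30% in these data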; note: 0% is about no effect
Target sequence (P14416 whole entry, looked up): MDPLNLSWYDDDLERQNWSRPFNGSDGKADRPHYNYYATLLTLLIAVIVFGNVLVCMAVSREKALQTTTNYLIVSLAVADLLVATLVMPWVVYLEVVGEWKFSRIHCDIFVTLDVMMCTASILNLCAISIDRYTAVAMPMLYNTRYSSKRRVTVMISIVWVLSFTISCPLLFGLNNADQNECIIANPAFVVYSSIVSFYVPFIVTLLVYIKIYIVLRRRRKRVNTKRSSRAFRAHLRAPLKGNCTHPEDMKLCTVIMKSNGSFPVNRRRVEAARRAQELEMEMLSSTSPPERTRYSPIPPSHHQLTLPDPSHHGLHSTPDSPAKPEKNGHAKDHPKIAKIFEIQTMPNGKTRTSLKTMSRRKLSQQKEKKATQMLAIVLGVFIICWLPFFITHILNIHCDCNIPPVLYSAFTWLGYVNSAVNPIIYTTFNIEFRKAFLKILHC
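Agonism scored from kinetic calcium signal (1 read/sec, 180 s) following compound pin transfer, after a 10 s baseline. Cells: HEK293 Trex line expressing inducible D2 receptor coupled to calcium, dye-loaded after overnight culture at 30 C.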
D2 ag-2 = agonists of human D2 dopamine receptor (beta-arrestin); activation, % (no concentration beside the values); 360,000 compounds, 0.084% hits; DiscoveRx PathHunter D2 beta-arrestin, luminescence, 90 min; 100% = 57 uM dopamine signal; in the data active = activation above about 40%; inconclusive = between about 15% and that limit
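Agonist mode: compounds alone added to overnight-plated D2 PathHunter cells for 90 min at 37 C, with 57 uM final dopamine (EC100) defining full response. Beta-arrestin recruitment detected by chemiluminescent reagent, read after 1 h at ambient temperature.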
D2 antag = D2 dopamine receptor (human) antagonism; inhibition, % at 10 µM; HEK293 TREx D2 cells, calcium flux, dopamine EC80; AID 485344; 340,000 compounds, 2% hits; in the data active = inhibition above about 30%; inactive = below that, where a call was filed; note: 0% is about no effect
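Inhibition of EC80 dopamine-driven calcium flux, recorded kinetically, defines activity here; cells are a tetracycline-induced HEK293 T-REx line expressing force-coupled D2.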
D2 PAM-1 = D2 dopamine receptor (human) potentiation. HEK293 T-REx D2, calcium flux, EC20 dopamine potentiation. 340,000 compounds, 0.34% hits. AID 485347. potentiation, % at 10 µM;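 active = potentiation over 3 SD above the plate norm, cut at about 30% in these data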; note: 0% is about no effect
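Tetracycline-induced HEK293 T-REx cells force-coupled to calcium signalling expressed D2; compounds were pin-added after a 10 s baseline, read kinetically 180 s, then an EC20 dopamine challenge followed with a further 180 s calcium read.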
D2 PAM-2 = potentiates the human D2 dopamine receptor allosterically; P14416; DiscoveRx D2 beta-arrestin cells, luminescence, 90 min; 100% = 57 uM dopamine signal; potentiation, % (concentration not given with the values); 360,000 compounds, 0.23% hits; in the data active = potentiation above about 50%; inconclusive = mostly about 30% to 49%
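PathHunter beta-arrestin assay in DiscoveRx D2 cells. Compounds were added with an EC20 of dopamine (50 nM final) for 90 min at 37 deg C. Luminescence was read 1 h after detection reagent, with 57 uM dopamine as the EC100 control.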
B2AR arrestin = agonists driving beta-arrestin recruitment to human beta2-adrenergic receptor. P07550. beta-arrestin recruitment to beta2AR, cell-based reporter. 330,000 compounds, 0.02% hits. Potency, µM (highest dose often 46.1 µM), without a hit: at the highest dose activation, actives largely listed as activators; active = well fitted activation curve with a large enough effect; inconclusive = small, poorly fitted or top-dose-only effect;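 note: potency is the fitted concentration of half-maximal effect; 0% = DMSO controls and full agonism = EC100 isoproterenol or metaproterenol; nearly all actives have a fitted effect of over 65% in size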
* = called active by the depositor; ? = inconclusive; nt = no result given.

SMILES | D2 ag-1 | D2 ag-2 | D2 antag | D2 PAM-1 | D2 PAM-2 | B2AR arrestin
COc1ccc(-n2nc([N+](=O)[O-])c(=NCCc3cccc(C)c3)n2O)cc1 | -0.5 | 7.9 | 6.2 | -5.2 | 65.2* | 0.1%
Cc1ccc(C)c(N2CCN(CCCNC(=O)Cn3cccc3C(=O)c3ccccc3)CC2)c1 | 0.5 | -1.9 | 41.0* | -46.4 | -26.1 | -0.2%
Cc1c(C)c2c(OCC(=O)NCC(=O)NCC(=O)O)cc3c(c2oc1=O)CCC(C)(C)O3 | -0.5 | 0.2 | -4.4 | 30.2* | 2.3 | 0.2%
CCOc1cc(CN2CCN(CCOCCO)CC2)ccc1OC | -0.1 | -1.8 | -5.3 | 1.9 | -7.5 | 0.3%
COc1ccc(CCNC(=O)[C@H](C)NC(=O)N2CCn3c2nc2ccccc23)cc1OC | 0.3 | -3.8 | 37.2* | -4.0 | -8.7 | 0.0%
O=C(Nc1ccc(Cl)cc1Cl)N1CCN(c2ncccn2)CC1 | 6.2 | -2.7 | -13.9 | -0.3 | 2.9 | -0.8%
CCCc1nc2ccc(NC(=O)NCCC(=O)OCC)cc2c(=O)n1Cc1cccc(Cl)c1 | -0.4 | -0.3 | -15.6 | 4.1 | 3.1 | 0.3%
Cc1cc2oc(C(=O)Nc3nonc3C)c(C)c2cc1Cl | 0.2 | -1.2 | 12.2 | 33.8* | -7.1 | -0.5%
CCC1(c2ccc(Cl)cc2)NC(=O)N(CC(=O)NCc2ccc(F)cc2)C1=O (stereo not drawn) | -0.4 | 2.0 | -14.8 | 2.9 | -5.1 | -0.3%
COc1cc(N)c(Cl)cc1C(=O)OCC(=O)c1cccs1 | 0.8 | -3.8 | 32.7* | -13.4 | -4.2 | -0.1%
O=C(N/N=C/c1ccsc1)c1ccccn1 | 0.1 | -4.6 | 39.1* | -8.5 | -4.9 | 0.1%
Cc1cc(C)cc(N2CC(C(=O)OCC(=O)Nc3cc(C)on3)CC2=O)c1 (stereo not drawn) | -0.7 | -4.2 | 14.9 | 40.9* | -4.7 | -1.2%
c1ccc(OCCNc2nc(NCC3CC3)nc3cc(-c4ccccc4)sc23)cc1 | nt | 44.0* | nt | nt | -20.1 | nt
COC(=O)c1cccc(-c2ccc(/C=N/N3C(=O)C4C5C=CC(C6CC56)C4C3=O)o2)c1 (stereo not drawn) | -0.2 | 0.0 | 31.9* | -0.5 | -5.8 | 0.1%
CNC(=S)N1CCC(NC(=O)C(Cc2ccc(OC)cc2)NC(C)=O)CC1 (stereo not drawn) | 0.1 | -3.0 | -7.8 | -2.1 | -5.0 | 0.5%
Cc1ccc(-c2nc3ncccn3c2Nc2ccc3c(c2)OCO3)o1 | -0.2 | 11.2 | -3.6 | 12.0 | 63.1* | 3.3%
Cc1ncoc1C(=O)N1CCc2c([nH]c3ccccc23)C1C1CCCCC1 (stereo not drawn) | 0.1 | 0.9 | -10.0 | 1.5 | -1.9 | 0.5%
Cc1cc(C)nc(SCc2cn3ccccc3n2)n1 | -0.8 | -0.1 | 38.3* | -1.4 | 10.5 | 3.4%
COc1ccc(Cl)cc1NC(=O)NCC1CCN(Cc2cc(C)ccc2C)CC1 | 0.7 | -3.0 | 54.6* | -27.6 | -6.5 | -1.0%
CC(CN1CCC(O)CC1)c1ccccc1 (stereo not drawn) | -0.1 | -0.8 | -1.2 | 6.2 | -9.6 | -0.4%
O=C(CN1CCN(c2ccccc2)CC1)N1N=CCC1c1ccccc1 (stereo not drawn) | nt | -1.8 | nt | nt | -19.5 | 5.1%
Cc1occc1C(=O)Nc1c(F)cc(F)cc1Br | -0.1 | 3.5 | 34.0* | -12.3 | -8.8 | -0.4%
Cn1c(CCCOc2ccc(Cl)cc2Cl)nnc1SCC(=O)Nc1nccs1 | 0.6 | 2.1 | 31.9* | 1.7 | 0.1 | 0.1%
CC(C)C[C@@H](CO)N1CCN(Cc2ccccc2)CCC1=O | nt | -3.2 | nt | 0.8 | -9.1 | -1.2%
O=[N+]([O-])c1nn(-c2ccccc2)n(O)c1=NCc1ccc2c(c1)OCO2 | -0.3 | 6.7 | -5.6 | 16.2 | 20.4 | -0.4%
SMILES | D2 ag-1 | D2 ag-2 | D2 antag | D2 PAM-1 | D2 PAM-2 | B2AR arrestin
CC(=O)Oc1ccc(N(c2ccccc2)S(=O)(=O)c2ccc(C)cc2)cc1 | 1.8 | -2.7 | -15.9 | 38.7* | -3.7 | -0.3%
Cc1occc1C(=O)Nc1c(F)c(F)c(F)c(F)c1F | -0.3 | -5.0 | -17.0 | 9.1 | -2.7 | 0.1%
CCC1CCCCN1S(=O)(=O)c1ccc(NC(=O)c2snnc2C)cc1 (stereo not drawn) | 0.4 | 4.3 | -8.4 | 36.3* | -2.9 | 0.4%
COc1ccc(OC)c(-n2c(-c3cccc(O)c3)n[nH]c2=S)c1 | -0.2 | 0.4 | 11.8 | 35.5* | 15.7 | -0.1%
O=C(CSc1nnc(-c2ccc(F)cc2)n1-c1ccccc1)NCCN1C(=O)CSC1=O | 0.8 | -2.8 | 1.0 | -9.9 | -15.8 | -0.3%
O=C(Nc1cc(=O)c2ccccc2o1)N1CCOCC1 | 0.6 | -0.7 | -1.7 | 30.7* | -8.8 | -1.0%
C=CCNc1nc(C(=O)OCC(=O)Nc2c(Cl)cccc2C(F)(F)F)cs1 | -0.2 | 2.2 | 36.3* | -3.7 | -0.7 | -0.2%
CCCC(c1nnnn1C(C)(C)CC)N(Cc1ccco1)Cc1cc2ccc(OC)cc2[nH]c1=O (stereo not drawn) | 0.5 | -3.1 | -4.1 | 35.6* | -13.4 | -0.2%
CCC(C)n1c(NC(=O)c2ccccc2)c(C#N)c2nc3ccccc3nc21 (stereo not drawn) | -0.1 | -5.5 | -5.5 | -7.4 | -11.2 | 0.3%
CC1=C(C(=O)OCc2ccccc2)C(c2cccc(F)c2)NC(=O)N1 (stereo not drawn) | -1.4 | 43.6* | 2.6 | 1.1 | 71.9* | -1.1%
Cc1ccc(CN2CCN(Cc3ccc(-n4cccn4)cc3)CC2CCO)cc1 (stereo not drawn) | -1.4 | 1.3 | -14.6 | -17.9 | -13.7 | -1.2%
S=c1[nH]nc(COc2ccccc2)n1/N=C/c1ccccc1Br | -1.2 | -1.0 | 38.1* | -2.5 | -11.0 | -0.5%
OC(CNCCc1ccc(C(F)(F)F)cc1)COC(c1ccccc1)c1ccccc1 (stereo not drawn) | 7.1 | -2.8 | 31.0* | -5.4 | -9.6 | -1.5%
CCOCCCNS(=O)(=O)c1ccc2c(c1)OCCO2 | 0.5 | -0.5 | -0.8 | -1.0 | -2.7 | -0.3%
Oc1ccc(CN2CCCCC2)c2cccnc12 | 0.6 | 0.2 | 2.7 | -4.8 | -1.8 | -0.1%
CCN(C(=O)c1cc2c(s1)-c1c(C)cccc1OC2)c1cc(C)ccc1C | nt | nt | nt | 13.8 | nt | nt
CC(Cc1n[nH]c(=S)n1N)c1ccccc1 (stereo not drawn) | -0.4 | -0.9 | 13.9 | 4.2 | -10.6 | -0.8%
O=C(CSc1nc2ccccc2o1)Nc1nc2ccccc2s1 | 1.0 | -2.6 | -4.5 | 4.2 | -6.9 | -0.1%
O=C(O)c1ccccc1-c1ccccc1C(=O)NNc1ccccc1 | 37.2* | -3.8 | -27.6 | -5.5 | 5.1 | -0.2%
CSCCC(NC(=O)c1ccc(Cl)cc1)C(=O)OCC(C)=O (stereo not drawn) | 1.1 | -6.4 | 32.1* | -4.3 | -5.5 | -0.1%
